Bioassay records: PubChem BioAssay, National Center for Advancing Translational Sciences (NCATS)
TDP1 cell CPT: DT40-hTDP1 cell growth loss with CPT | chicken DT40 Tdp1-/-;hTDP1 cells + 20 nM CPT, ATP luminescence, 48 h | Potency, µM (doses to about 46.2 µM), inactives show at the highest dose activity change, negative = growth inhibition, actives largely listed as inhibitors | AID 686979 | 12% of 420,000 active; also: % is scaled to controls: 0 for no effect and ±100 for the full control effect; nearly all actives have a fitted effect of over 55% in size
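Chicken DT40 Tdp1-/- cells complemented with human TDP1, 400 cells/well, exposed to compounds plus 20 nM camptothecin for at least 48 h at 37 C; viability read as ATP content by CellTiter-Glo luminescence.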
HT1080NT lethal: kills 2HG-producing HT-1080-NT fibrosarcoma cells. HT-1080-NT fibrosarcoma viability, CellTiter-Glo ATP luminescence, 48 h. Potency, µM (titrated, usually from 46.1 µM), for inactives: top-dose activity, negative = less viability, actives largely listed as cytotoxic. 1.6% of 360,000 active;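 also: NT is the 2HG producing partner of a matched IDH1 knockdown line; 0% = DMSO-treated cells and -100% = media-only wells without cells; nearly all actives have a fitted effect of over 55% in size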
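Luminescent CellTiter-Glo readout after 48 hours of compound exposure at 37 degrees C defined viability of HT-1080-NT cells. Activity was normalized to DMSO wells and cell-free media wells; concentration-response curves were fitted and assigned curve classes.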
HT1080 IDH1KD tx: kills HT-1080 cells with IDH1 knockdown. HT-1080 IDH1 knockdown viability, ATP luminescence, 48 h. Potency, µM (doses to about 46.1 µM), without a hit: top-dose activity, negative = toxicity, usual class: cytotoxic. 2% of 360,000 active. AID 686971;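 also: 0% = DMSO wells and -100% = cell-free medium wells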
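Cytotoxicity counter-line: IDH1KD HT-1080, 48 h, CellTiter-Glo. Curves classed by r2, magnitude and activity.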
HepG2 tox: kills HepG2 cells in TGF-b inhibitor counter-screen | HepG2 CAGA-GFP viability, ATP luminescence, 18 h | Potency, µM (titrated, usually from 46.1 µM), inactives show at the top dose activity change, negative = cytotoxicity, actives largely listed as cytotoxic | 0.76% of 410,000 active | AID 588856
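CellTiter-Glo luminescence gave cytotoxicity after 18 hours at 37 degrees C. The cells were HepG2 CAGA-GFP in 1% FBS DMEM, stimulated with 500 pg/mL TGF-beta after compound addition. %Activity was normalised to no-cell wells (complete cell-killing) and DMSO (no toxicity), and curves were fitted and classified.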
TDP1 cell noCPT: qHTS for Inhibitors of human tyrosyl-DNA phosphodiesterase 1 (TDP1): qHTS in cells in absence of CPT; DT40 Tdp1-/- hTDP1 cells, no CPT, ATP luminescence, 48 h; 15% of 420,000 active; Potency, µM (doses to about 46.2 µM), inactives show at the top dose activity change, negative = growth inhibition, hits mostly inhibitors; also: % is scaled to controls: 0 for no effect and ±100 for the full control effect; nearly all actives have a fitted effect of over 55% in size
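Stably hTDP1-transfected Tdp1-null chicken DT40 cells were treated with library compounds minus camptothecin and grown for at least 48 hr at 37 °C, after which cellular ATP was quantified by luminescence.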
TGFb inhibitor: inhibitors of TGF-b signaling; HepG2 CAGA-GFP TGF-b/SMAD3 reporter, GFP fluorescence, 18 h; TGF-beta stimulated, 500 pg/mL final; Potency, µM (series often up to 46.1 µM), without a hit: at the top dose activity, negative = inhibition, usual class: inhibitors; 1.2% of 410,000 active; also: % is scaled to controls: 0 for no effect and ±100 for the full control effect; nearly all actives have a fitted effect of over 65% in size
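Inhibition of TGF-beta-driven CAGA-GFP reporter expression in HEPG2 cells is measured by cellular GFP fluorescence after 18 h stimulation with 500 pg/mL recombinant TGF-beta in 1% FBS medium at 37 degrees C.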
Active calls of the source: *; ? = inconclusive; · = not tested or not shown. In the library only some 17% were active in any assay of this set; here they are far more common. Calls follow the shape of the dose curve; as a rule, active = well fitted curve in the direction sought with a large enough effect; inconclusive = small, poorly fitted or top-dose-only effect, or another doubt; inactive = no such curve, though single readings can be large; an effect the other way counts as inactive or inconclusive. Potency is read from the fitted curve at half-maximal effect.

SMILES	TDP1 cell CPT	HT1080NT lethal	HT1080 IDH1KD tx	HepG2 tox	TDP1 cell noCPT	TGFb inhibitor
CCCc1nnc(NC(=O)c2nc(S(=O)(=O)Cc3cccc(C)c3)ncc2Cl)s1	?	?	?	-98.9%	?	?
Cc1ccc(NC(=O)c2cc(S(=O)(=O)N3CCC4(CC3)OCCO4)ccc2F)cc1Cl	8.2µM*	·	·	0.3%	14.6µM*	9.5%
COc1ccccc1NC(=O)C1CCN(S(=O)(=O)c2ccc3c(c2)oc(=O)n3C)CC1	-14.9%	·	·	3.1%	?	-22.6%
CCOC(CNc1ncnc2c1cnn2C)OCC	-0.7%	?	8.0%	-30.6%	-18.9%	1.6%
COc1cc(/C=C2\SC(=Nc3ccccc3)NC2=O)cc(Cl)c1O	?	-28.3%	?	-10.3%	?	136.1%
CCCOc1ccc(NC(=O)C2CC(=O)N/C(=N/N=C(C)/C=C/c3ccc(N(C)C)cc3)S2)cc1 (stereo unspecified)	?	-6.9%	-25.5%	-14.5%	?	-16.5%
CCCCCCC(=O)NNC(=O)c1c(O)c2ccccc2n(CC)c1=O	?	-17.4%	0.2%	-24.5%	?	-17.8%
CC(C)Cc1nnc(NC(=O)c2cc([N+](=O)[O-])ccc2N2CCOCC2)s1	4.7%	4.6%	18.9%	-14.5%	-26.5%	2.7%
CCOc1ccc(N=c2scc(-c3ccccc3)n2CCO)cc1	16.4µM*	?	-17.3%	-25.1%	23.1µM*	?
CCOc1ccc(C(=O)c2cn(Cc3ccc(OC)cc3)c3cc(OC)c(OC)cc3c2=O)cc1	?	·	·	-27.8%	18.4µM*	?
Cn1nc(C(F)(F)F)c(/C=N/OC(=O)c2ccccc2)c1Sc1ccc(Cl)cc1	23.1µM*	-27.7%	-20.8%	15.6%	23.1µM*	?
COc1cc(/C=C/c2nc3ccccc3c(=O)[nH]2)cc(Cl)c1O	1.0%	6.1%	7.2%	-2.5%	-7.3%	10.5%
COc1ccccc1N1CCN(C(=O)CCCN2C(=O)c3cccc4cccc(c34)C2=O)CC1	16.4µM*	-9.9%	-15.9%	-15.7%	29.1µM*	?
C=CC[C@@H](CC(=O)NCCO)C(=O)N[C@@H](COC(=O)[C@@H](CC=C)Cc1ccc(F)cc1)Cc1ccccc1	18.4µM*	-1.5%	-9.3%	3.1%	?	9.1%
Cc1cc(C(=O)COC(=O)CCc2nc3ccccc3c(=O)[nH]2)c(C)n1CC1CCCO1 (stereo unspecified)	-22.1%	-17.3%	-5.1%	21.7%	-4.3%	13.5%
N#CCCN(C(=O)COC(=O)CNS(=O)(=O)c1ccc2ccccc2c1)c1ccccc1	-1.8%	-0.8%	2.9%	5.2%	5.5%	8.0%
O=C(Cc1ccc(Cl)cc1)NCCc1c[nH]c2ccccc12	18.4µM*	-1.8%	-3.9%	-18.3%	?	-1.2%
COC(=O)[C@@]12CCCCN1[C@H](c1ccc(-c3ccc4c(c3)OCO4)cc1)[C@H]1C(=O)N(C)C(=O)[C@H]12	13µM*	4.2%	9.7%	-16.3%	23.1µM*	-7.0%
COc1ccc(NC(=S)N2CCCN(Cc3cccc(Cl)c3)C2)cc1	?	-12.3%	-13.8%	-3.4%	16.4µM*	-7.9%
CCOC(=O)c1[nH]c2cc(OC)c(OC)cc2c1NC(=O)C(C)N1CCN(Cc2ccccc2)CC1 (stereo unspecified)	?	-16.5%	-6.2%	-31.5%	18.4µM*	-2.9%
CCn1c2ccccc2c2cc(NC(=O)C(C)C)ccc21	?	-11.5%	-18.8%	-0.5%	25.9µM*	4.6%
COc1cccc(-c2nc(NCc3ccco3)c3ccccc3n2)c1O	-18.6%	?	?	-35.5%	-17.6%	-28.6%
CCC1CN(C(=O)N2CCC(C(=O)NCCc3ccccc3C)CC2)c2ccccc2O1 (stereo unspecified)	?	·	·	-29.7%	20.6µM*	?
CCOC(=O)c1[nH]c2ccccc2c1NC(=O)c1ccccc1OC	23.1µM*	·	·	-28.6%	14.6µM*	2.3%
O=C(CCn1c(=O)c2sccc2n(Cc2cccc(F)c2)c1=O)NCc1ccc2c(c1)OCO2	-2.8%	·	·	1.8%	0.9%	-8.9%
SMILES	TDP1 cell CPT	HT1080NT lethal	HT1080 IDH1KD tx	HepG2 tox	TDP1 cell noCPT	TGFb inhibitor
COc1cccc(N2CCN(C(=O)c3cccc(S(=O)(=O)N4CCCC4)c3)CC2)c1	-2.0%	-1.0%	-3.4%	8.6%	?	-1.7%
CCOC(=O)C1=C(O)C(=O)NC(c2ccccc2)=C(OC2CCCCC2)C1	?	-10.0%	-10.2%	7.0%	23.1µM*	-6.0%
COc1ccc(NCc2cc3cc(OC)ccc3[nH]c2=O)cc1	8.2µM*	-10.0%	-8.3%	-53.5%	23.1µM*	-13.9%
CCOc1ccccc1CN1CCN(Cc2ccon2)CC1CCO (stereo unspecified)	1.2%	-6.6%	1.4%	-2.7%	1.2%	-0.2%
COc1ccc(S(=O)(=O)N2CCN(C(=O)CCNC(=O)c3ccccc3Cl)CC2)cc1	-14.7%	-4.0%	1.5%	-5.9%	-24.1%	-11.6%
O=C(/C=C/c1cccc(O)c1)c1cccnc1	8.2µM*	?	?	-74.8%	23.1µM*	?
Cc1ccc(N2C(=O)C(CN3CCCCC3)C2c2ccccc2)cc1 (stereo unspecified)	?	0.1%	-5.6%	-10.1%	18.4µM*	-5.4%
O=C(CCCCCNc1nc(=S)[nH]c2ccccc12)NCCc1c[nH]c2ccccc12	18.4µM*	0.7%	3.8%	-1.9%	14.6µM*	1.4%
Cc1ccc2oc(/N=C(\N)NC(=O)C3CC3)nc2c1	9.2µM*	-14.1%	?	-17.3%	4.61µM*	-18.3%
CCOC(=O)C1CCCN(C(=O)c2cc(Nc3ccc(OC)cc3OC)nc3ccccc23)C1 (stereo unspecified)	16.4µM*	0.9%	-3.1%	-3.0%	20.6µM*	-18.7%
c1coc(Cn2c(SCc3nc4ccccc4[nH]3)nnc2-c2cnccn2)c1	?	-16.8%	-3.1%	-36.8%	23.1µM*	-7.2%
CCOC(=O)c1ccc(NC(=O)CC2Sc3ncnn3C2=O)cc1 (stereo unspecified)	5.8µM*	1.0%	2.0%	2.6%	6.51µM*	-2.5%
CN(C)CCCN(C(=O)c1ccc2c(c1)CCCC2)c1nc2cc3c(cc2s1)OCO3	?	18.4µM*	?	-45.4%	?	?
